Assay outcomes from PubChem.
HT1080 IDH1KD tx = kills HT-1080 cells with IDH1 knockdown | Potency, µM (titrated, usually from 46.1 µM), most hits filed as cytotoxic | HT-1080 IDH1 knockdown viability, ATP luminescence, 48 h | actives 2% (n = 360,000) | AID 686971
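Assay cells: HT-1080 with IDH1 knockdown, 750 per well, RPMI/5% FBS. Exposure: 48 h at 37 °C following 2 h pre-incubation. Read: CellTiter-Glo luminescence; fitted concentration-response, curve class assigned.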
HT1080NT lethal = kills 2HG-producing HT-1080-NT fibrosarcoma cells. HT-1080-NT fibrosarcoma viability, CellTiter-Glo ATP luminescence, 48 h. actives 1.6% (n = 360,000). Potency, µM (doses to about 46.1 µM), most hits filed as cytotoxic;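 also: NT is the 2HG producing partner of a matched IDH1 knockdown line; nearly all actives have a fitted effect of over 55% in size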
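Viability by CellTiter-Glo luminescence after 48 h compound exposure at 37C of HT-1080-NT cells (750/well, RPMI, 5% FBS). % activity scaled between DMSO wells and medium-only wells, then curve-fitted and categorized by curve class.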
TDP1 cell noCPT = qHTS for Inhibitors of human tyrosyl-DNA phosphodiesterase 1 (TDP1): qHTS in cells in absence of CPT. DT40 Tdp1-/- hTDP1 cells, no CPT, ATP luminescence, 48 h. Potency, µM (series often up to 46.2 µM), most hits filed as inhibitors. actives 15% (n = 420,000). AID 686978, 2013; also: nearly all actives have a fitted effect of over 55% in size
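Stably hTDP1-transfected Tdp1-null chicken DT40 cells were treated with library compounds minus camptothecin and grown for at least 48 hr at 37 °C, after which cellular ATP was quantified by luminescence.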
KB-V1 cytotox = KB-V1 MDR subline cytotoxicity; KB-V1 MDR cells viability, CellTiter-Glo, 72 h; Potency, µM (top dose mostly 46.1 µM), usual class: cytotoxic; actives 3.4% (n = 400,000); also: nearly all actives have a fitted effect of over 60% in size
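KB-V1, DMEM (no phenol red) + 10% FBS; cpd pin-transferred, titration series; 72 h, 37 degrees C; CellTiter-Glo, luminescence. Data normalized, curve-fit.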
DT40 TDP1 CPT = DT40-hTDP1 cell growth loss with CPT. chicken DT40 Tdp1-/-;hTDP1 cells + 20 nM CPT, ATP luminescence, 48 h. actives 12% (n = 420,000). Potency, µM (doses to about 46.2 µM), most hits filed as inhibitors; also: nearly all actives have a fitted effect of over 55% in size
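Chicken DT40 Tdp1-/- cells complemented with human TDP1, 400 cells/well, exposed to compounds plus 20 nM camptothecin for at least 48 h at 37 C; viability read as ATP content by CellTiter-Glo luminescence.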
KB-3-1 cytotox = KB-3-1 parental cell cytotoxicity | Potency, µM (titrated, usually from 46.1 µM), hits mostly cytotoxic | KB-3-1 viability, CellTiter-Glo ATP luminescence, 72 h | actives 1.4% (n = 400,000); also: nearly all actives have a fitted effect of over 60% in size
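Multi-concentration cytotoxicity screen in KB-3-1 cells grown in DMEM lacking phenol red with 10% FBS. After 72 h at 37 °C with compound, ATP-dependent luminescence was recorded.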
Large screens that a line does not name were inactive. An excerpt weighted towards active compounds, which were near 19% of everything screened. Calls follow the shape of the dose curve; as a rule, active = well fitted curve in the direction sought with a large enough effect; inconclusive = small, poorly fitted or top-dose-only effect, or another doubt; inactive = no such curve, though single readings can be large; an effect the other way counts as inactive or inconclusive.

CC1C(=O)N(Cc2cn(CCC3OCCCO3)nn2)CCS(=O)(=O)N1Cc1ccc(-c2ccc(Cl)cc2)cc1 (stereo unspecified)	HT1080 IDH1KD tx inconclusive, HT1080NT lethal inconclusive, TDP1 cell noCPT 6.5µM, KB-V1 cytotox inconclusive, DT40 TDP1 CPT 12µM, KB-3-1 cytotox inconclusive
O=C(NCc1cccc(Cl)c1)C1Cc2c(-c3ccccc3Oc3ccccc3)ccnc2O1 (stereo unspecified)	HT1080 IDH1KD tx inconclusive, HT1080NT lethal inconclusive, TDP1 cell noCPT inconclusive, KB-V1 cytotox inconclusive, DT40 TDP1 CPT 23µM
Cc1nc2c(sc(=S)n2Cc2ccco2)c(=O)n1CC(=O)Nc1ccccc1Cl	DT40 TDP1 CPT inconclusive
CC(C)Cn1c(N)c(C(=O)COC(=O)c2cc(C3CC3)nc3ccccc23)c(=O)n(C)c1=O	HT1080 IDH1KD tx inconclusive, HT1080NT lethal 20.6µM, TDP1 cell noCPT 20.6µM, KB-V1 cytotox inconclusive, DT40 TDP1 CPT inconclusive, KB-3-1 cytotox inconclusive
COC(=O)Nc1ccc(S(=O)(=O)N2CCN(C)CC2)cc1	none
CCOC(=O)CCn1nc(C)c2c(C)n(-c3ccccc3)nc2c1=O	none (no result: HT1080 IDH1KD tx, HT1080NT lethal, KB-V1 cytotox, KB-3-1 cytotox)
Cc1cccc(N(C(=O)c2snc(C(N)=O)c2N)C(C(=O)NC2CCCC2)c2ccco2)c1 (stereo unspecified)	TDP1 cell noCPT inconclusive, DT40 TDP1 CPT inconclusive
CCN(CC)CCC(=O)N1c2ccccc2Sc2ccc(Cl)cc21	HT1080 IDH1KD tx 21µM, HT1080NT lethal inconclusive, TDP1 cell noCPT inconclusive, KB-V1 cytotox inconclusive, DT40 TDP1 CPT 15µM
CC1CCc2[nH]c3ccc(C(=O)N(C)CC(=O)Nc4ccccc4C(F)(F)F)cc3c2C1 (stereo unspecified)	TDP1 cell noCPT inconclusive, DT40 TDP1 CPT inconclusive
Cc1nn(C(C)(C)C)c(OC(=O)c2ccco2)c1Sc1ccccc1	TDP1 cell noCPT inconclusive
CCCCn1c(SCC(=O)Nc2ccc(F)cc2)nc2c(sc3ccccc32)c1=O	none (no result: HT1080 IDH1KD tx, HT1080NT lethal)
CCN(CC)C(=O)CSC1=N/C(=C/c2ccco2)C(=O)N1c1ccc(OC)c(Cl)c1	TDP1 cell noCPT inconclusive, DT40 TDP1 CPT 21µM
COc1ccc2c(c1)c(C(=O)N/N=C/c1cn(C)c3ccccc13)c(C)n2C	TDP1 cell noCPT inconclusive, DT40 TDP1 CPT inconclusive
COc1ccc(NC(=O)COc2nsnc2N2CCCCC2)cc1	TDP1 cell noCPT 18µM, DT40 TDP1 CPT 12µM
COc1ccc(N(CC(=O)Nc2ccc(C)cc2)S(=O)(=O)c2c(C)noc2C)cc1	TDP1 cell noCPT inconclusive, DT40 TDP1 CPT inconclusive
Cc1ccc(S(=O)(=O)N2CCOCC2)cc1C(=O)N1CC(C)OC(C)C1 (stereo unspecified)	none
COC(=O)C1CCN(C(=O)c2ccc(Cl)c(S(=O)(=O)NCc3cccnc3)c2)CC1	none
O=C(CN(CCc1ccccc1)C(=O)c1csnn1)NCc1ccc(F)cc1	KB-V1 cytotox inconclusive
Cc1cccc(C(=O)OCC(=O)N(C)CC(=O)Nc2ccc(Cl)c(C(F)(F)F)c2)c1	TDP1 cell noCPT inconclusive, DT40 TDP1 CPT 15µM
O=C(NCc1ccc(Cl)c(Cl)c1)c1cc(C2CCCCN2C(=O)OCCF)on1 (stereo unspecified)	HT1080 IDH1KD tx inconclusive, HT1080NT lethal inconclusive, TDP1 cell noCPT 23.1µM, DT40 TDP1 CPT 23.1µM
CC[C@]12c3[nH]c4cc(CCC(=O)N(C)C)ccc4c3CCN1C(=O)[C@@H](CC(=O)NCCc1ccccn1)C[C@@H]2C(=O)N1CCN(C(=O)C2CC2)CC1	none
